Sampled rows, rich in hits. Any-hit rate of the full collection: about 2.9%.
TSHR antagonist – Antagonists of the Thyroid Stimulating Hormone Receptor: HTS campaign. TSHR-expressing cells, TSH-stimulated cAMP HTRF, 2 h; stronger effect = lower value. activity change, negative = inhibition, % at 11.5 µM. AID 504810, 2011. 330,000 compounds, 0.2% hits;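 active = activity change below a set negative limit, meaning inhibition stronger than a set level, cut at about -70% in these data; inconclusive = activity change between two set negative limits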; also: % is scaled to controls: 0 for no effect and ±100 for the full control effect
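Inhibition of cAMP made by TSHR-expressing cells under TSH stimulation (4nM final, EC80; 2 h, 37 deg C) is quantified with a one-step lysis HTRF kit, anti-cAMP cryptate versus cAMP-d2.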
DRD3 agonist – qHTS of D3 Dopamine Receptor Agonist: qHTS; AID 652048, 2013; D(3) dopamine receptor (Homo sapiens), P35462; max activation, %; D3R DiscoveRx beta-arrestin cells, luminescence, 90 min; 410,000 compounds, 0.58% hits; in the data active = max activation above about 30%; also: 0% is about no effect
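Cells at 1500/well, incubated overnight, then treated with pinned compounds (dopamine as control) for 90 min at 37 degrees C. DiscoveRx reagent added for 30 - 60 minutes at room temperature; luminescence read.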
D3 antag – qHTS of D3 Dopamine Receptor Antagonist: qHTS. D3R cells, DiscoveRx beta-arrestin luminescence, antagonist mode; stronger effect = lower value. D(3) dopamine receptor (Homo sapiens), P35462. max response, negative = inhibition, %. 360,000 compounds, 2.5% hits; in the data active = max response below about -50%; inconclusive = no clear call, values can overlap the other calls; also: % is scaled to controls: 0 for no effect and ±100 for the full control effect
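Cells expressing the human receptor were seeded at 1500 cells/well, incubated overnight at 37 degrees C in 5% CO2, then exposed to library compounds with dopamine controls for 90 minutes at 37 degrees C before luminescent detection.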
B2AR arrestin – qHTS assay of beta-arrestin-biased ligands of beta2-adrenergic receptor; 330,000 compounds, 0.02% hits; Potency, µM (series often up to 46.1 µM), for the others: at the top dose activation, actives largely listed as activators; beta-arrestin recruitment to beta2AR, cell-based reporter; Beta-2 adrenergic receptor (Homo sapiens), P07550; active = well fitted activation curve with a large enough effect; inconclusive = small, poorly fitted or top-dose-only effect;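 also: potency is read from the fitted curve at half-maximal effect; 0% = DMSO controls and full agonism = EC100 isoproterenol or metaproterenol; nearly all actives have a fitted effect of over 65% in size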
Target sequence (P07550 whole entry, looked up): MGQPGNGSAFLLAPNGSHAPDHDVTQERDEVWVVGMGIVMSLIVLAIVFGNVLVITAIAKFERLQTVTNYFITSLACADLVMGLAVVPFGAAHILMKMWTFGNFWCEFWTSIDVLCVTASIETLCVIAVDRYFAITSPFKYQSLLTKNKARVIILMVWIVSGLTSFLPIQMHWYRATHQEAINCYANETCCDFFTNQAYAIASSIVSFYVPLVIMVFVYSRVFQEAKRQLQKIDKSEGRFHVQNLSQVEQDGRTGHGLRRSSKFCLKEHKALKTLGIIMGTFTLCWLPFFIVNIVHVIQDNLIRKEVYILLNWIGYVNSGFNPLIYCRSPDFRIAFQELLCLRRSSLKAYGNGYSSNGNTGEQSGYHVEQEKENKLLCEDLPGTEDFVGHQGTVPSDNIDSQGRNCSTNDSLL
* = called active by the depositor; ? = inconclusive; . = no result shown.

SMILES	TSHR antagonist	DRD3 agonist	D3 antag	B2AR arrestin
O=C(Nc1ccc2c(c1)OCO2)C1Cc2c(-c3ccc4c(c3)OCO4)ccnc2O1 (centres undefined)	.	7	-9	.
CCOc1cc(S(=O)(=O)N(Cc2ccccc2)Cc2ccccc2)c(OCC)cc1-n1cnnn1	-21	-3	-63*	-1%
Cc1ccccc1-c1nc(S(=O)(=O)c2ccccc2)c(N2CCCC2)o1	.	-3	17	-1%
O=C(CSc1nn(-c2ccccc2)c(=S)s1)Nn1cnnc1	-1	0	-85*	0%
COc1cccc(C(=O)NC2CC3CCCC(C2)N3CC(=O)Nc2ccccc2C(F)(F)F)c1 (centres undefined)	-25	-11	-15	5%
COc1ccccc1NC(=O)C(=O)NCC(c1ccco1)N1CCc2ccccc2C1 (centres undefined)	-11	-4	-3	0%
CCc1ccc2c(c1)-c1ccccc1S(=O)(=O)N2CC(=O)N1CCCCC1	.	-14	.	.
Oc1ccc(N=Nc2ccc3c(c2)OCCO3)c2cccnc12	25	18	?	0%
C(=C\c1ccccc1)/CN1CCN(C(CCc2ccccc2)c2nnnn2-c2ccc3c(c2)OCCO3)CC1 (centres undefined)	.	-12	-110*	.
CN1C(=O)/C(=C2\SC(N3CCCCCC3)=NC2=O)c2ccccc21	-7	2	-67*	0%
CC1CCOC2(O1)C(=O)N(CN1CCN(c3ccccc3F)CC1)c1ccccc12 (centres undefined)	9	-8	-54*	0%
COc1ccc(CC2(CO)CCN(CC3=Cc4cc(Cl)ccc4OC3)CC2)cc1	-22	-13	-75*	0%
CCC(C)NCCOCCOc1ccc(F)cc1 (centres undefined)	12	-9	-66*	0%
O=C(NCc1ccc(Cl)cc1)C1CCN(C(=O)c2cnn(-c3ccccc3)c2-n2cccc2)CC1	.	7	.	.
O=C(OCn1ncc(Cl)c(Cl)c1=O)c1ccc(F)cc1	?	.	.	-1%
CN(CC(=O)Nc1cccc(F)c1)C(=O)/C=C/c1cc(Br)ccc1OC(F)F	-5	-9	-54*	-1%
N#Cc1ccc(-c2nc3ccc(Cl)cn3c2Cc2cccc(Cl)c2)cc1	.	-4	13	.
CN(Cc1ccccc1Cl)C(=O)c1cc2ccccc2o1	-102*	-7	-26	0%
O=C(Cn1cccc1C(=O)c1ccccc1)NCCCN1CCc2ccccc2C1	0	-22	?	0%
COc1ccc(CNC(=O)CS(=O)(=O)c2cccc3nsnc23)cc1	.	-12	.	.
NNC(=O)c1[nH]c2ccc([N+](=O)[O-])cc2c1-c1ccccc1	-2	-7	-14	-1%
Cc1nc(N2CCN(S(=O)(=O)c3ccc(Br)cc3)CC2)c2c(C)c(C)sc2n1	-18	5	-55*	0%
CCCC(O)c1nc2ccccc2n1CCCCOc1ccc(OC)cc1 (centres undefined)	.	0	.	.
CC(C)CC(c1nnnn1Cc1ccco1)N1CCN(C2CCCC2)CC1 (centres undefined)	2	1	-60*	0%
COc1ccc(CN2CCN(C(=O)c3ccco3)CC2)c(OC)c1OC	.	43*	9	.
SMILES	TSHR antagonist	DRD3 agonist	D3 antag	B2AR arrestin
NC(=O)c1cccn1Cc1ccccc1Cl	-1	0	-77*	-1%
O=C(N/N=C/c1cc([N+](=O)[O-])ccc1O)C(O)(c1ccccc1)c1ccccc1	14	-23	-55*	0%
COc1ccc(NC(=O)C2CCN(c3cc(-c4ccccc4)nc4ncnn34)CC2)cc1OC	-7	55*	36	0%
COc1cccc(N=Nc2ccc(O)c3ncccc23)c1	2	-29	-110*	-1%
Cc1ccc(Nc2nc3nonc3nc2Nc2cccc(C(F)(F)F)c2)cc1Cl	.	-19	.	.
CN1CCc2cccc3c2C1Cc1ccc(O)c(O)c1-3 (centres undefined)	-16	123*	65	-1%
CCN(CC)c1ccc(-n2cc3c(=O)n(C)c(=O)n(C)c3c2)cc1	-9	-4	-55*	0%
O=C(NC1CC2CCC(C1)N2Cc1ccco1)c1ccccc1 (centres undefined)	-1	-3	-69*	-1%
COc1ccccc1N1CCN(C(CNS(=O)(=O)c2cccs2)c2cccnc2)CC1 (centres undefined)	9	-7	-50*	0%
COc1ccc(OC)c(NC(=O)Nc2cccc3ccccc23)c1	0	-16	-57*	0%
COc1cnc(-c2ccccn2)nc1Sc1ccc(Cl)cc1	-9	-2	-99*	-1%
CC1CN(c2ncnc3c2c(-c2ccccc2)cn3-c2ccc(F)cc2)CC(C)O1 (centres undefined)	-11	-35	-92*	0%
CCOc1ccc(CN2C(=O)c3ccccc3C2C(=O)NC(C)CC)cc1OC (centres undefined)	-6	0	-63*	0%
O=C(NCc1cc(C(F)(F)F)ccc1Cl)c1cccc2c1C(=O)c1ccc(-c3ccc(OC(F)(F)F)cc3)cc1S2(=O)=O	-2	.	.	0%
COc1ccccc1CNC(=O)Cc1c(C)c2c(cc(C)c3c(C)c(C)oc32)oc1=O	.	-1	.	.
O=[N+]([O-])c1ccc(O)c2ncccc12	17	-30	-68*	?
Cn1nnnc1SCC(=O)NNC(=O)c1ccc(Cl)cc1	-7	8	11	0%
CCN(CC)S(=O)(=O)c1cc(NC(=O)CN2CCN(c3ccccn3)CC2)ccc1C	-3	91*	6	0%
CCc1nnc(NC(=O)c2cc(=O)c3cc(C)c(C)cc3o2)s1	.	2	.	.
O=C(NCCCN1CCN(c2ccccc2)CC1)C1CCCN(c2ncnc3c2nc2n3CCCCC2)C1 (centres undefined)	-8	16	-67*	0%
Cc1ccnc(NC(=O)c2ccc(C(=O)c3ccccc3)cc2)c1	-9	-8	-55*	0%
CC#CCC(C)[C@H](O)/C=C/[C@@H]1[C@H]2c3cccc(CCCC(=O)O)c3O[C@H]2C[C@H]1O (some centres undefined)	.	15	.	.
CC(C)CCn1c(N)c(S(=O)(=O)c2cccs2)c2nc3ccccc3nc21	-12	-7	-87*	0%
COc1ccccc1Nc1nn2c(=O)c3ccc(C(=O)NCCc4ccccc4)cc3nc2s1	.	-12	.	.
CC(C)(C)OC(=O)NCCCCCNC(=O)c1nc[nH]c1C(=O)N1CCc2ccccc2C1	11	38*	80	0%
O=C(Nc1ccc2c(c1)OCCO2)C(CCc1ccccc1)N1CCN(C/C=C/c2ccccc2)CC1 (centres undefined)	.	-7	-109*	.
COc1cccc(CNc2nccn(-c3cc(C)cc(C)c3)c2=O)c1	.	5	.	.
Cc1ccc(-n2c(SCC(=O)Nc3ccc4c(c3)OCO4)nc3c([nH]c4ccccc43)c2=O)cc1	.	7	.	.
